Assay results taken from PubChem BioAssay.
Values joined by “and” are separate entries in the source; they are usually repeats but may differ in a detail not shown here. Equal values may be shown once. Active and inactive are the calls of the source.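 How the source made its calls, unless noted: active means normalized viability below 100% at a tested concentration; inactive means the rest.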

Key:
[1] = hESC survival regulators, cell-based (AID 493140; call rule not given here;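 further: cells exposed to compounds for four days before counting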); conditions: human embryonic stem cell survival screen; stronger effect = higher value
[2] = liver-stage malaria parasite growth inhibition, primary screen, cell-based, HepG2, luciferase luminescence, HepG2 viability (AID 624349; in the data active means parasite load remaining mostly below about 12%, no sharp cut-off; inactive means mostly above about 10%;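 further: 100% = mean of DMSO negative control wells on the same plate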); conditions: P. berghei liver stage in HepG2, luciferase luminescence, concentration not given here; parasite load remaining: stronger effect = lower value; viability: measured here: HepG2 viability without parasites
[3] = stimulators of nuclear beta-catenin in C2C12, primary screen, imaging, WNT3A-conditioned medium, mouse C2C12, NPC library (AID 1117326; in the data active means nuclear beta-catenin stimulation mostly above about 4.2%, no sharp cut-off; inactive means mostly below about 10%); conditions: stronger effect = higher value
[4] = stimulators of insulin release from INS-1E, primary screen, cell-based, 5 mM glucose, NPC library (AID 1117329;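 active means compound raises insulin release from rat beta cells at 5 mM glucose, no numeric limit stated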); conditions: rat INS-1E insulin secretion, at 10 µM, stronger effect = higher value
[5] = growth inhibition of GSK3B-pretreated HCT116 cells – cell-based, CellTiter-Glo, 0.2 to 20 µM (AID 1117336;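 active means compounds lowering colon cancer cell viability after pretreatment blocking the GSK3B kinase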); conditions: HCT116 viability after GSK3B inhibitor, at 20 µM, stronger effect = higher value
[6] = inhibition of endothelial tube formation, primary screen, imaging, VEGF stimulated, CD31 staining, tube area, NPC library (AID 1117340;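 active means compound that reduces growth-factor-driven endothelial tube area in a mixed cell culture, no cutoff stated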); conditions: VEGF-stimulated ADSC/ECFC co-culture, at 10 µM, stronger effect = higher value
[7] = glucagon-like peptide 1 release enhancers, primary assay, NCI-H716 cell line, NPC library (AID 1117341;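 active means compound raises GLP1 secretion from the human gut endocrine cells, with no numeric limit stated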); conditions: NCI-H716 cells, at 10 µM, stronger effect = higher value
[8] = HCT116 colon cancer cell growth inhibition, primary screen, CellTiter-Glo luminescence, NPC library (AID 1117342;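 active means compounds that lower survival of HCT116 colon cancer cells in the luminescence readout, no numeric limit stated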); conditions: at 20 µM (top of the series)
[9] = CellTiter-Glo luminescent readout of SW480 viability loss, NPC library primary (AID 1117343;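 active means compounds that lower viability of the colon cancer cells in the luminescence readout, with no numeric limit stated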); conditions: CellTiter-Glo luminescence; at 20 µM (top of the series) unless noted
[10] = decreased DLD-1 cellular survival, CellTiter-Glo luminescent readout, NPC compound collection, primary HTS (AID 1117346;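 active means compounds that lower survival of DLD-1 colon cancer cells in the luminescence readout, no cutoff given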); conditions: DLD-1 viability, CellTiter-Glo luminescence; at 20 µM (top of the series)
[11] = differential killing of epithelial or mesenchymal cells, primary screen, imaging, PC-3E GFP, TEM4-18 mCherry, co-culture (AID 1345086;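 active means compounds killing one labelled cell type while sparing the other, by normalised counts and ratio limits, not self-fluorescent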;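 on all read-outs here: cells exposed to compound for 72 h before imaging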;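 on red/green cell ratio (normalised): normalised mesenchymal count divided by normalised epithelial count so high means epithelial killing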); conditions: imaging cell counts, at 1 µM; for red/green cell ratio (normalised): actives lie on both sides, counts scaled to control wells, 1 = unselective
[12] = survival rescue of mitochondrial mutant cells in low glucose, primary screen, MELAS cybrids, Rieske KO mouse fibroblasts, CellTiter-Glo (AID 1508586;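 active means mean z-score across replicates of 1.96 or higher in either the MELAS or the Rieske mutant cell line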;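 further: z relative to plate mean and SD of compound and empty wells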)
[13] = target: NAD(+) hydrolase SARM1 (Homo sapiens) (UniProt Q6SZW1); assay: SARM1 TIR NADase inhibitors, cell lysate, NAD-Glo luminescence (AID 1508614;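 active means compound whose remaining NAD level is above about 45 nM, limit read from the data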); conditions: SAM-TIR HEK293T lysate NADase, at 1 µM, stronger effect = higher value
[14] = sensitizers of A549 cells to miR-34 induction, primary screen, imaging, A549 dox-inducible miR-34, nuclei and caspase counts (AID 1347080;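 active means compounds whose cell count with miR-34 switched on is under 0.7 times the count with it off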); conditions: A549 miR-34 inducible, Hoechst nuclei count, 48 h
[15] = ovarian cancer cell viability with rucaparib, profiling panel, oncology-focused library, rucaparib conditional (AID 1508598); conditions: patient-derived ovarian cancer cells, CellTiter-Glo viability, 144 h, stronger effect = lower value
[16] = measured here: epithelial PC-3E GFP cell survival
[17] = measured here: mesenchymal TEM4-18 mCherry cell survival
[18] = MELAS cybrid survival, CellTiter-Glo 48 h, stronger effect = higher value
[19] = Rieske KO mouse fibroblast survival, CellTiter-Glo 72 h
[20] = stronger effect = lower value, cell number ratio, induced over uninduced
[21] = measured here: relative caspase fold change +Dox/-Dox
[22] = measured here: total cells with miR-34 induction, stronger effect = lower value
[23] = measured here: total cells without miR-34 induction

NAD(+) hydrolase SARM1 (Homo sapiens), sequence (Q6SZW1 whole entry, looked up): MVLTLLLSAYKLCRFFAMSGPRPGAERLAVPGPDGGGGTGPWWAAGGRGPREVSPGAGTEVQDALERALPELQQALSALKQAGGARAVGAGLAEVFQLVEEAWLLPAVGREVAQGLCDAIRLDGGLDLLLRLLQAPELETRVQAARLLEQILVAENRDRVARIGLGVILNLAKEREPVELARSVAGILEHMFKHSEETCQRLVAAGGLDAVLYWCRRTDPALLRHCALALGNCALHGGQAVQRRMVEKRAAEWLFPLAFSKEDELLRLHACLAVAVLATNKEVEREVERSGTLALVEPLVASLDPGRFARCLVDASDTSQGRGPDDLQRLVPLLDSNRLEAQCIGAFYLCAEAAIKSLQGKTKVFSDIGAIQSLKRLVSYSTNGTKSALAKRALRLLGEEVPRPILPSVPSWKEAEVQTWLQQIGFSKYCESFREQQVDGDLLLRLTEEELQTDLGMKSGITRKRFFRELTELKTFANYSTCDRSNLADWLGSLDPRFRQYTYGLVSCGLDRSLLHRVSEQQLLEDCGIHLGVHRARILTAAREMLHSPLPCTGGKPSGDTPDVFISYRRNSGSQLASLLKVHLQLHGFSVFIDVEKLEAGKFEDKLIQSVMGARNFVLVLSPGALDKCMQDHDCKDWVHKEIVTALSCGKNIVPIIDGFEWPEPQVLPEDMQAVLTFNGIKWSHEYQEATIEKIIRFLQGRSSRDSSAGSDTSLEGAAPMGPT

NC(N)=NC(N)=NCCc1ccccc1
inactive: survival [1] 15 | parasite load remaining [2] -0.135% and 69.8% and 0.98% | nuclear beta-catenin stimulation ([3]; at 10 µM) 0% | insulin secretion stimulation [4] -0.2% | viability decrease [5] 27.4% | tube area decrease [6] 27.6% | GLP1 secretion stimulation [7] -0.4% | inhibition of viability [8] 9.6% | viability decrease (inhibition) [10] 9.45% | red/green cell ratio (normalised) [11] 0.86 | z-score [12, 18] -0.896 and -0.373 and -0.362 | remaining NAD [13] 10 nM
active: viability decrease (inhibition) [9] 70.3%
41.9% and 91.2% and 89.5%: viability [2]
0.91: normalised cell number [11, 17]
-0.647 and 0.306 and -0.384: z-score [12, 19]
1.06: normalised cell number [11, 16]
1.1%: nuclear beta-catenin stimulation ([3]; stimulation, at 2 µM)

Cn1c(=O)c2c(ncn2CC2OCCO2)n(C)c1=O
inactive: parasite load remaining [2] 22.8% | nuclear beta-catenin stimulation ([3]; at 10 µM) 2.7% | insulin secretion stimulation [4] -2.4% | viability decrease [5] -0.95% | tube area decrease [6] -3.4% | GLP1 secretion stimulation [7] -1.2% | inhibition of viability [8] 16.1% | viability decrease (inhibition) [9] 46.8% | viability decrease (inhibition) [10] 11.7% | red/green cell ratio (normalised) [11] 0.85 | fold change [14, 20] 0.901 and 0.895 | z-score [12, 18] -0.299 and -0.511 and 0.326 | remaining NAD [13] 10 nM
0.98: normalised cell number [11, 17]
-0.174 and -0.641 and -0.268: z-score [12, 19]
9320 and 10900: cell count [14, 23]
8400 and 9760: cell count [14, 22]
0.475 and 1.33: fold change [14, 21]
112%: viability [2]
1.1%: nuclear beta-catenin stimulation ([3]; stimulation, at 2 µM)
1.16: normalised cell number [11, 16]

Cc1nc(Nc2ncc(C(=O)Nc3c(C)cccc3Cl)s2)cc(N2CCN(CCO)CC2)n1
active: nuclear beta-catenin stimulation ([3]; at 10 µM) 69.4% | tube area decrease [6] 62.2% | inhibition of viability [8] 69.7% | viability decrease (inhibition) [9] 87.2% | viability decrease (inhibition) [10] 100% | z-score [12, 18] 4.95 | viability ([15]; at 0.000305 µM, OCI-P5x cells, without rucaparib) 98.9% | viability ([15]; at 0.00122 µM, OCI-C5x cells, with rucaparib 10 µM, 100% = cells with rucaparib alone) 99.9% | viability ([15]; at 0.00122 µM, OCI-P5x cells, with rucaparib 20 µM, 100% = cells with rucaparib alone) 54.8% | viability ([15]; at 0.00122 µM, OCI-P5x cells, without rucaparib) 97.2% | viability ([15]; at 0.00488 µM, OCI-P5x cells, with rucaparib 20 µM, 100% = cells with rucaparib alone) 52.6% | viability ([15]; at 0.00488 µM, OCI-P5x cells, without rucaparib) 81.3% | viability ([15]; at 0.0195 µM, OCI-C5x cells, with rucaparib 10 µM, 100% = cells with rucaparib alone) 77.4% | viability ([15]; at 0.0195 µM, OCI-C5x cells, without rucaparib) 87.9% | viability ([15]; at 0.0195 µM, OCI-P5x cells, with rucaparib 20 µM, 100% = cells with rucaparib alone) 27.3% | viability ([15]; at 0.0195 µM, OCI-P5x cells, without rucaparib) 53.6% | viability ([15]; at 0.0781 µM, OCI-C5x cells, with rucaparib 10 µM, 100% = cells with rucaparib alone) 68.4% | viability ([15]; at 0.0781 µM, OCI-C5x cells, without rucaparib) 72.4% | viability ([15]; at 0.0781 µM, OCI-P5x cells, with rucaparib 20 µM, 100% = cells with rucaparib alone) 17% | viability ([15]; at 0.0781 µM, OCI-P5x cells, without rucaparib) 31.8% | viability ([15]; at 0.313 µM, OCI-C5x cells, with rucaparib 10 µM, 100% = cells with rucaparib alone) 69.2% | viability ([15]; at 0.313 µM, OCI-C5x cells, without rucaparib) 71.6% | viability ([15]; at 0.313 µM, OCI-P5x cells, with rucaparib 20 µM, 100% = cells with rucaparib alone) 17% | viability ([15]; at 0.313 µM, OCI-P5x cells, without rucaparib) 28.4% | viability ([15]; at 1.25 µM, OCI-C5x cells, with rucaparib 10 µM, 100% = cells with rucaparib alone) 66.7% | viability ([15]; at 1.25 µM, OCI-C5x cells, without rucaparib) 71.4% | viability ([15]; at 1.25 µM, OCI-P5x cells, with rucaparib 20 µM, 100% = cells with rucaparib alone) 16.6% | viability ([15]; at 1.25 µM, OCI-P5x cells, without rucaparib) 24.3% | viability ([15]; at 5 µM, OCI-C5x cells, with rucaparib 10 µM, 100% = cells with rucaparib alone) 44.6% | viability ([15]; at 5 µM, OCI-C5x cells, without rucaparib) 51.1% | viability ([15]; at 5 µM, OCI-P5x cells, with rucaparib 20 µM, 100% = cells with rucaparib alone) 2.14% | viability ([15]; at 5 µM, OCI-P5x cells, without rucaparib) 10.5%
470 and 582: cell count [14, 22]
-1.77: z-score [12, 19]
524 and 647: cell count [14, 23]
0.38: normalised cell number [11, 16]
65.2%: nuclear beta-catenin stimulation ([3]; stimulation, at 2 µM)
0.58: normalised cell number [11, 17]
0.654 and 0.731: fold change [14, 21]
inactive: insulin secretion stimulation [4] -0.7% | viability decrease [5] -182% | GLP1 secretion stimulation [7] 2.2% | red/green cell ratio (normalised) [11] 1.54 | fold change [14, 20] 0.896 and 0.9 | viability ([15]; at 0.000305 µM, OCI-C5x cells, with rucaparib 10 µM, 100% = cells with rucaparib alone) 102% | viability ([15]; at 0.000305 µM, OCI-C5x cells, without rucaparib) 117% | viability ([15]; at 0.000305 µM, OCI-P5x cells, with rucaparib 20 µM, 100% = cells with rucaparib alone) 103% | viability ([15]; at 0.00122 µM, OCI-C5x cells, without rucaparib) 114% | viability ([15]; at 0.00488 µM, OCI-C5x cells, with rucaparib 10 µM, 100% = cells with rucaparib alone) 107% | viability ([15]; at 0.00488 µM, OCI-C5x cells, without rucaparib) 108% | remaining NAD [13] 10 nM
